High-throughput results from PubChem.
An excerpt weighted towards active compounds, which were near 9.9% of everything screened.
KB-V1 cytotox: kills drug-selected multidrug resistant KB-V1 cells. 400,000 tested, 3.4% active. KB-V1 MDR cells viability, CellTiter-Glo, 72 h. AID 1347076. Potency, µM (highest dose often 46.1 µM), usual class: cytotoxic; further: potency means the concentration at half of the fitted maximal effect; on the % scale 0 is the no-effect control and ±100 the full control effect; nearly all actives have a fitted effect of over 60% in size
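Cytotoxicity toward P-gp-expressing KB-V1 cells was determined as loss of CellTiter-Glo luminescence after 72 h at 37 degrees C. Compounds were tested in quantitative HTS format across a concentration range, with curves fitted to normalized data.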
MCF10A rereplic: DNA re-replication induction in MCF 10a cells; Potency, µM (top dose mostly 46.1 µM), inactives show at the highest dose activity, positive = re-replication, actives largely listed as activators; AID 624296; 350,000 tested, 2.9% active; MCF 10A DNA re-replication, Hoechst nuclear intensity, 48 h; further: potency means the concentration at half of the fitted maximal effect; % of control where 0% means no effect; nearly all actives have a fitted effect of over 50% in size
KB-3-1 tox: kills parental KB-3-1 adenocarcinoma cells | Potency, µM (series often up to 46.1 µM), hits mostly cytotoxic | KB-3-1 viability, CellTiter-Glo ATP luminescence, 72 h | 400,000 tested, 1.4% active; further: potency means the concentration at half of the fitted maximal effect; on the % scale 0 is the no-effect control and ±100 the full control effect; nearly all actives have a fitted effect of over 60% in size
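72 h, 37 °C compound treatment of KB-3-1 parental cells; CellTiter-Glo added, 10 min, luminescence read. Data corrected against DMSO-only plates and normalized before curve fitting.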
SW480 rereplic: inducers of DNA re-replication in SW480 colon cancer cells. Potency, µM (series often up to 46.1 µM), inactives show at the top dose re-replication activation, actives largely listed as activators. 340,000 tested, 1.8% active. SW480 DNA re-replication, Hoechst DNA content imaging, 48 h; further: potency means the concentration at half of the fitted maximal effect; % of control where 0% means no effect; nearly all actives have a fitted effect of over 55% in size
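Readout is total intensity of Hoechst-stained nuclei, excited at 405 nm and collected at 500-530 nm. Compound treatment lasted 48 hr at 37 C in 5% CO2 before staining.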
IL-1B inflam inh: inhibitors of inflammasome signaling (IL-1 beta secretion); THP-1 LPS/ATP IL-1B secretion, AlphaLISA, 16 h; active compounds read low; activity change, % at 57.5 µM; 360,000 tested, 4.7% active; in the data active means activity change below about -50%; inconclusive means mostly about -30% to -49%; further: on the % scale 0 is the no-effect control and ±100 the full control effect
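Secreted IL-1B measured by AlphaLISA bead assay after 16 h compound exposure of THP-1 cells; compounds (final up to 57.5 uM) added 1 h before LPS (250 ng/mL) and ATP (1.25 mM) stimulation; lower signal means less secretion.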
* = called active by the depositor; [ ] = remark or other dose. Unless noted, the call rests on the fitted dose curve; in most records, active means well fitted curve in the direction sought with a large enough effect; inconclusive means small, poorly fitted or top-dose-only effect, or another doubt; inactive means no such curve, though single readings can be large; an effect the other way counts as inactive or inconclusive.

c1ccc(N=c2nc(-c3ccccc3)n(-c3ccccc3)s2)cc1 was read as KB-V1 cytotox 16.4µM* and KB-3-1 tox inconclusive.
O=C(Nc1cccc(S(=O)(=O)C(F)F)c1)c1ccc(S(=O)(=O)N2CCOCC2)cc1 was read as KB-V1 cytotox inactive, MCF10A rereplic inconclusive, KB-3-1 tox inactive, SW480 rereplic 7.3% and IL-1B inflam inh -19.1.
`CCC(C)(C)NC(=O)C(c1ccc(F)cc1)N(Cc1ccco1)C(=O)c1cnccn1` (centres undefined) gave KB-V1 cytotox inactive, MCF10A rereplic -13.2%, KB-3-1 tox inactive, SW480 rereplic 11.3% and IL-1B inflam inh -83.2*.
Screening COc1cc2nc(/C=C/c3ccc(N(C)C)cc3)sc2cc1SC returned KB-V1 cytotox inactive, MCF10A rereplic 3.26µM*, KB-3-1 tox inactive, SW480 rereplic 20.6µM* and IL-1B inflam inh inconclusive.
Screening Nc1[nH]n2c(=O)cc(-c3ccccc3)nc2c1N=Nc1ccccc1 returned KB-V1 cytotox inconclusive, MCF10A rereplic inconclusive, KB-3-1 tox 8.2µM*, SW480 rereplic 6.1% and IL-1B inflam inh 0.0.
For CC(C)(C)OC(=O)[C@H](Cc1ccccc1)NC(=O)c1[nH]cnc1C(=O)N[C@@H](Cc1ccccc1)C(=O)OCc1ccccc1 the results were KB-V1 cytotox inconclusive, MCF10A rereplic -29.2%, KB-3-1 tox inconclusive, SW480 rereplic -10.7%[9.22 µM] and IL-1B inflam inh 0.0.
Screening COc1cccc(S(=O)(=O)Nc2ccc3c(c2)C(=O)N(C)C[C@H](OC)[C@H](C)CN[C@@H](C)CO3)c1 returned KB-V1 cytotox inactive, KB-3-1 tox inactive and IL-1B inflam inh 16.0.
CC1CCCN(C(=O)COC(=O)C2=COCCO2)C1 (centres undefined) was read as KB-V1 cytotox inactive, MCF10A rereplic -1.7%, KB-3-1 tox inactive, SW480 rereplic -4.0% and IL-1B inflam inh 20.9.
`Oc1ccc(Cl)cc1Nc1nc(NCC2CCCO2)c2ccccc2n1` (centres undefined) gave KB-V1 cytotox inactive, MCF10A rereplic 23.1µM*, KB-3-1 tox inactive and SW480 rereplic inconclusive.
CCCN1CCc2c(sc3nc(SC)n(-c4ccccc4)c(=O)c23)C1 was read as KB-V1 cytotox inactive, MCF10A rereplic 18.4µM*, KB-3-1 tox inactive, SW480 rereplic inconclusive and IL-1B inflam inh inconclusive.
Screening CCOc1cc(-c2nc3ccccc3s2)ccc1O returned KB-V1 cytotox inconclusive, MCF10A rereplic inconclusive, KB-3-1 tox inactive, SW480 rereplic 1.84µM* and IL-1B inflam inh inconclusive.
`Cc1ccc(-c2cc(C(=O)NCc3cccnc3)no2)cc1` gave KB-V1 cytotox 16.4µM*, MCF10A rereplic 1.6%, KB-3-1 tox inactive, SW480 rereplic -3.7% and IL-1B inflam inh 11.5.
For Cc1sc2c(c1C)c(=O)n(CCc1ccccc1)c(=O)n2Cc1ccc(F)cc1 the results were KB-V1 cytotox inactive and KB-3-1 tox inactive.
Screening Cc1ccc2nc3c(c(N)c2c1)CCN3c1ccccc1 returned KB-V1 cytotox inconclusive, MCF10A rereplic 14.9%, KB-3-1 tox inactive, SW480 rereplic 2.7% and IL-1B inflam inh -77.4*.
`CC(C)(C)c1ccc(C(=O)N/N=C/c2cccc(Cl)c2)cc1` gave KB-V1 cytotox 23.1µM*, MCF10A rereplic 12.7%, KB-3-1 tox inconclusive, SW480 rereplic inconclusive and IL-1B inflam inh inconclusive.
`OC1CCCN(c2c3c(nc4cc(-c5cccc(Cl)c5)nn24)CCC3)C1` (centres undefined) gave KB-V1 cytotox 16.4µM*, MCF10A rereplic -4.8%, KB-3-1 tox inactive, SW480 rereplic 5.9% and IL-1B inflam inh -101.7*.
`Cc1snc(SCC(=O)c2ccc(Cl)cc2)c1C#N` gave KB-V1 cytotox 20.6µM*, MCF10A rereplic 24.3%, KB-3-1 tox inactive, SW480 rereplic 10.5% and IL-1B inflam inh -3.3.
For CN1CCCC(OC(=O)c2ccccc2Br)C1 (centres undefined) the results were KB-V1 cytotox inactive, MCF10A rereplic 4.7%, KB-3-1 tox inactive, SW480 rereplic 5.8% and IL-1B inflam inh -8.5.
CC(=O)O[C@@H]1[C@H]2[C@@H](C[C@@H](C)[C@@H]3C=CC(=O)[C@@]13C)OC(=O)[C@@H]2C was read as KB-V1 cytotox inactive, MCF10A rereplic -42.8%, KB-3-1 tox inactive, SW480 rereplic -30.0%[9.22 µM] and IL-1B inflam inh inconclusive.
COC(=O)C1=CN(c2ccc(F)cc2)C(N)=C(C#N)C1c1ccc(-c2ccccc2)cc1 (centres undefined) was read as KB-V1 cytotox 16.4µM*, KB-3-1 tox inconclusive and IL-1B inflam inh -17.9.
Screening COc1ccc(-c2sc3ccc(N4CCOCC4)cc3c2C#CCO)cc1 returned KB-V1 cytotox inactive, MCF10A rereplic 11.6µM*, KB-3-1 tox inactive, SW480 rereplic inconclusive and IL-1B inflam inh -0.1.
OCC1(CCOc2ccccc2)CCN(Cc2ccccc2C(F)(F)F)CC1 was read as KB-V1 cytotox inactive, MCF10A rereplic inconclusive, KB-3-1 tox inactive, SW480 rereplic 1.6% and IL-1B inflam inh -55.1*.
COc1ccccc1-c1cc(C(=O)NCc2ccc(F)cc2)no1 was read as KB-V1 cytotox 16.4µM*, MCF10A rereplic inconclusive, KB-3-1 tox inactive, SW480 rereplic 14.2% and IL-1B inflam inh -1.8.
Screening COc1ccc(C(=O)C2CCCN(Cc3c(F)ccc(F)c3F)C2)c(OC)c1 (centres undefined) returned KB-V1 cytotox inconclusive, MCF10A rereplic 3.2%, KB-3-1 tox inactive, SW480 rereplic -9.5% and IL-1B inflam inh -65.5*.
`CC1(C(=O)NCc2ccccc2Br)CCN1Cc1ccc(-c2ccccn2)cc1` (centres undefined) gave KB-V1 cytotox 13µM*, KB-3-1 tox inconclusive and IL-1B inflam inh -28.9.
`O=C(CN1C(=O)NC2(CCCCCC2)C1=O)NCc1ccccc1Cl` gave KB-V1 cytotox inactive, MCF10A rereplic 12.0%, KB-3-1 tox inactive, SW480 rereplic -8.3% and IL-1B inflam inh -4.1.
Screening Oc1ccc(Br)cc1/C=N/NC(=S)NCCc1ccccc1 returned KB-V1 cytotox inactive, MCF10A rereplic inconclusive, KB-3-1 tox inconclusive, SW480 rereplic inconclusive and IL-1B inflam inh -74.6*.
`CCOc1ccc(C(=O)N(Cc2ccccc2)c2cccc(C)c2)cc1OC` gave KB-V1 cytotox inconclusive, MCF10A rereplic inconclusive, KB-3-1 tox inactive, SW480 rereplic -4.1% and IL-1B inflam inh inconclusive.
For N#Cc1ccccc1NC(=O)COC(=O)/C=C/c1ccc(S(=O)(=O)N2CCOCC2)cc1 the results were KB-V1 cytotox inactive, MCF10A rereplic -0.5%, KB-3-1 tox inactive, SW480 rereplic -29.7% and IL-1B inflam inh -8.1.
